Inhibition data for 19 compounds are collected here from ChEMBL document CHEMBL4296182, “CO-ADD screening of NIH NCI Diversity Set V”.

One test deals with Staphylococcus aureus. Briefly: Antibacterial activity against Staphylococcus aureus MRSA ATCC 43300 (CO-ADD:GP_020); MIC in CAMBH media using NBS plates, by Resazurin F(560/590). It is filed as functional. As to conditions: Concentration 20 uM, ASSAY_TEST Inhibition of Bacterial Growth, detection method Resazurin, Fluorescence (ex560/em590), MEDIA CAMHB, plate type 384well, CORNING #3640, time 18 hr.

A further test concerns Acinetobacter baumannii. Briefly: Antibacterial activity against Acinetobacter baumannii ATCC 19606 (CO-ADD:GN_034); MIC in CAMBH media using NBS plates, by Resazurin F(560/590). The format is functional. Particulars: Concentration 20 uM, ASSAY_TEST Inhibition of Bacterial Growth, detection method Resazurin, Fluorescence (ex560/em590), MEDIA CAMHB, plate type 384well, CORNING #3640, time 18 hr. (Resazurin is reduced to fluorescent resorufin, in cell work by metabolically active cells.)

In another test the test system is Escherichia coli. Briefly: Antibacterial activity against Escherichia coli ATCC 25922 (CO-ADD:GN_001); MIC in CAMBH media using NBS plates, by Resazurin F(560/590). It is filed as functional. Particulars: Concentration 20 uM, ASSAY_TEST Inhibition of Bacterial Growth, detection method Resazurin, Fluorescence (ex560/em590), MEDIA CAMHB, plate type 384well, CORNING #3640, time 18 hr.

For the next test, the system named is Klebsiella pneumoniae. As to conditions: Concentration 20 uM; ASSAY_TEST Inhibition of Bacterial Growth; detection method Absorption (OD600); MEDIA CAMHB; plate type 384well; NBS; CORNING #3640; time 18 hr.
The next test relates to Candida albicans. Particulars: 20 µM.
For a further test, the system named is Cryptococcus neoformans. Particulars: Concentration 20 uM; ASSAY_TEST Inhibition of Fungal Growth; detection method Resazurin; Absorption (OD600-OD570); plate type 384well; NBS; CORNING #3640.

Structures are written as SMILES. For part of these data: Measured potencies and affinities stand elsewhere.

As to `S=C1SCN(CCc2ccccc2)CN1CCc1ccccc1`, the Inhibition is -3.89% with Staphylococcus aureus; 1.92% in the test with Acinetobacter baumannii; 3.19% in the test with Escherichia coli; 4.28% with Klebsiella pneumoniae; 31.3% with Candida albicans; -3.46% with Cryptococcus neoformans.
Regarding `COc1ccc(Br)c2c1C(=O)CC2`, the Inhibition with Staphylococcus aureus is 10.21%; with Acinetobacter baumannii, -14.67%; in the test with Escherichia coli it was 12.53%; in the test with Klebsiella pneumoniae it was -2.44%; in the test on Candida albicans, 20.7%; in the test on Cryptococcus neoformans, -15.03%.
On to `CCOC(=O)c1c(N=C(S)NC)sc2c1CCCC2`, for which the Inhibition in the test with Staphylococcus aureus is -2.15%; in the test with Acinetobacter baumannii it was 0.51%; in the test with Escherichia coli it was 7.45%; in the test on Klebsiella pneumoniae, 1.7%; in the test with Candida albicans, 6.72%; with Cryptococcus neoformans, -11.99%.
As for `O=[N+]([O-])c1nc[nH]c1/C=C\c1ccccc1`, the Inhibition with Staphylococcus aureus was 6.19%; in the test on Acinetobacter baumannii, -12.82%; with Escherichia coli, 5.35%; with Klebsiella pneumoniae, 8.67%; with Candida albicans it was 3.47%; in the test on Cryptococcus neoformans, 10.56%.
On to `OC(c1ccccc1)(c1ccccc1)c1nccn1-c1ccccc1`, for which the Inhibition was 0.11% in the test on Staphylococcus aureus; -3.61% with Acinetobacter baumannii; 5% with Escherichia coli; 3.43% with Klebsiella pneumoniae; 1.72% with Candida albicans; -7.88% in the test with Cryptococcus neoformans.
As for `C=C(C)C(=O)Nc1ccc(NC(C)C)cc1`, the Inhibition in the test on Staphylococcus aureus was 12%; with Acinetobacter baumannii it was 5.36%; in the test with Escherichia coli, 6.32%; in the test with Klebsiella pneumoniae, 8.48%; with Candida albicans it was 4.24%; with Cryptococcus neoformans, -6.96%.
With `O=C(O)c1cccc2c1C(=O)c1cccc3snc-2c13`, the Inhibition was 11.24% with Staphylococcus aureus; 8.28% with Acinetobacter baumannii; -4.32% in the test with Escherichia coli; 2.89% with Klebsiella pneumoniae; 21.9% in the test on Candida albicans; -0.5% in the test on Cryptococcus neoformans.
On to `COC(=O)c1ccccc1NCCO`, for which the Inhibition is -8.89% in the test with Staphylococcus aureus; 2.46% with Acinetobacter baumannii; 10.44% in the test with Escherichia coli; 7.33% in the test with Klebsiella pneumoniae; -0.42% with Candida albicans; -9.6% in the test with Cryptococcus neoformans.
On to `CCOC(=O)Cc1csc2nc(-c3ccccc3)nn12`, for which the Inhibition in the test with Staphylococcus aureus is -0.44%; in the test with Acinetobacter baumannii it was -7.19%; with Escherichia coli it was 5.98%; in the test on Klebsiella pneumoniae, -2.91%; in the test with Candida albicans, 3.06%; in the test with Cryptococcus neoformans it was -9.7%.
For the compound `COc1cc(-c2ccc(NC(=O)NC3CC3)c(OC)c2)ccc1NC(=O)NC1CC1`, the Inhibition was 15.12% in the test with Staphylococcus aureus; -9.96% with Acinetobacter baumannii; 13.19% in the test on Escherichia coli; 5.08% in the test on Klebsiella pneumoniae; 3.52% with Candida albicans; -5.24% with Cryptococcus neoformans.
`Cc1c(O)ccc2c(O)c(NC(=O)c3ccc4c(c3)CCC(C)(C)O4)c(=O)oc12` [CYCLONOVOBIOCIC ACID]: the Inhibition is 10.86% with Staphylococcus aureus; 10.56% in the test with Acinetobacter baumannii; -1.41% with Escherichia coli; 4.57% in the test with Klebsiella pneumoniae; 4.26% in the test on Candida albicans; -3.84% with Cryptococcus neoformans.
For the compound `CCSc1ncc(CO)c(N)n1`, the Inhibition in the test with Staphylococcus aureus was 4.68%; in the test with Acinetobacter baumannii it was -13.15%; with Escherichia coli, 2.64%; in the test on Klebsiella pneumoniae, 10.1%; in the test on Candida albicans, 0.06%; in the test with Cryptococcus neoformans, 1.67%.
On to `CCCN(CCC)c1ccc(/C=C/c2ccc3cc(OCC)ccc3n2)cc1`, for which the Inhibition is 6.79% in the test with Staphylococcus aureus; 8.69% with Acinetobacter baumannii; -3.61% in the test with Escherichia coli; 28.88% in the test with Klebsiella pneumoniae; -0.13% in the test with Candida albicans; -5.04% in the test on Cryptococcus neoformans.
On to `c1ccc2sc(SCSc3nc4ccccc4s3)nc2c1`, for which the Inhibition is -0.38% with Staphylococcus aureus; -17.15% in the test with Acinetobacter baumannii; 3.51% in the test with Escherichia coli; 4.08% in the test with Klebsiella pneumoniae; 12.5% with Candida albicans; -13.87% in the test with Cryptococcus neoformans.
`Cc1c(COC(=O)NC(C)C)c(COC(=O)NC(C)C)c2n1CS(=O)(=O)C2`: the Inhibition is 22.95% in the test with Staphylococcus aureus; -7.7% in the test with Acinetobacter baumannii; 11.68% with Escherichia coli; 15.71% with Klebsiella pneumoniae; 3.64% in the test with Candida albicans; -8.35% in the test with Cryptococcus neoformans.
On to `COc1cc(CC(=O)C(=O)O)oc(=O)c1`, for which the Inhibition with Staphylococcus aureus was 12.14%; in the test with Acinetobacter baumannii, 6.41%; in the test with Escherichia coli it was -2.06%; in the test on Klebsiella pneumoniae, 12.51%; with Candida albicans, 3.8%; in the test with Cryptococcus neoformans, -8.52%.
On to `N#C/C(=C\c1ccc(C#N)cc1)C(=O)c1ccccc1`, for which the Inhibition in the test with Staphylococcus aureus is -10.06%; in the test on Acinetobacter baumannii, -6.48%; in the test on Escherichia coli, 6.05%; with Klebsiella pneumoniae, 15.1%; with Candida albicans, 8.77%; in the test on Cryptococcus neoformans, -10.85%.
`C[C@]12CC[C@@H]3c4ccc(OCC(=O)O)cc4CC[C@H]3[C@@H]1CCC2=O`: the Inhibition in the test with Staphylococcus aureus was 9.17%; in the test with Acinetobacter baumannii, -16.81%; with Escherichia coli, 9.71%; with Klebsiella pneumoniae it was 8.63%; with Candida albicans it was 3.7%; in the test on Cryptococcus neoformans it was -16.24%.
Consider `CC(=O)O[C@H]1CC[C@@]2(C)[C@@H](CC[C@@H]3[C@@H]2CC(=O)[C@@]2(C)[C@H]3C[C@@H]3CC(C)=CC(=O)[C@@H]32)C1`, for which the Inhibition is 25.43% in the test with Staphylococcus aureus; -5.19% in the test on Acinetobacter baumannii; 14.73% with Escherichia coli; 18.64% in the test on Klebsiella pneumoniae; 2.5% in the test with Candida albicans; -9.27% in the test on Cryptococcus neoformans.

One may read the Inhibition as the change of the read-out against control, counted positive when it falls.
